The nature of assay [1]: qHTS assay to identify small molecule agonists of the TGF-beta/Smad signaling pathway (AID 1346859; active = well fitted activation curve with a large enough effect in the signal ratio in the repeat runs, not every such curve was filed as active; the % refers to the signal ratio; also: series mostly up to about 77 µM). The method, boiled down:
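Screening used HEK 293T SBE-bla cells at 4,000/well. Test agents: 5 hr, 37 C. Detection: FRET substrate, 2 hr RT, then excitation 405 nm with emissions at 460 and 530 nm.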
In general terms: qHTS replaces the single test concentration by a dilution series.

Assay [2] concerns the target Thyrotropin-releasing hormone receptor (Homo sapiens) (UniProt P34981). The assay can be described thus: qHTS assay to identify small molecule antagonists of the thyrotropin-releasing hormone receptor (TRHR) signaling pathway (AID 1346877; active = well fitted inhibition curve with a large enough effect in the repeat runs, not every such curve was filed as active; also: series mostly up to about 51 µM). A digest of the protocol:
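Human TRHR in HEK293 cells; inhibition of the intracellular calcium rise triggered by 1 nM TRH was followed by fluorescence over 3 min. Compounds were run at 15 concentrations, three replicates each.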

Assay [3] shares this target. The assay can be described thus: qHTS assay to identify small molecule agonists of the thyrotropin-releasing hormone receptor (TRHR) signaling pathway (AID 1346891; calls by dose curve; also: series mostly up to about 58 µM). The method, boiled down: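 Readout was intracellular calcium fluorescence in TRHR-Hek293 cells. Cells were incubated 18 h, dye-loaded 2 h at 37 °C, and treated with compound in agonist mode.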
A short description of assay [4]: Human pregnane X receptor (PXR) small molecule agonists, qHTS cell viability counter screen (AID 1346977). Also: nearly all actives have a fitted effect of over 50% in size. The method, boiled down:
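In each well, the PXR reporter HepG2 line was checked for viability: CellTiter-Fluor reagent added 23hr post-dosing, fluorescence read after 1hr incubation at 37C.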

Assay [5] can be described thus: Caspase-3/7 induction in HepG2 cells by small molecules, qHTS assay (AID 1346978). Also: nearly all actives have a fitted effect of over 15% in size. A digest of the protocol:
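Caspase-3/7 induction was measured by Caspase-Glo 3/7 luminescence (30 min, room temperature) after a 17 hr compound exposure of wild-type HepG2 cells seeded at 2,000 per well and pre-incubated 5 hr.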

Assay [6] can be described thus: Caspase-3/7 induction in CHO-K1 cells by small molecules, qHTS cell viability counter screen (AID 1346979). Also: nearly all actives have a fitted effect of over 35% in size. The method, boiled down: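 Following a 5hr settling period, CHO-K1 cells at 1,500 per well received DMSO-dissolved compounds. Cell viability was quantified 16hr later by CellTiter-Fluor fluorescence, measured after 1hr with reagent at 37C.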
A short description of assay [7]: Caspase-3/7 induction in CHO-K1 cells by small molecules, qHTS assay (AID 1346980). Also: nearly all actives have a fitted effect of over 15% in size. A digest of the protocol:
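Luminescent Caspase-Glo 3/7 read (30min, room temperature) quantified apoptosis induction. Cells were wild-type CHO-K1, treated with compound for 17hr at 37 C and 5% CO2.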

A short description of assay [8]: Caspase-3/7 induction in HepG2 cells by small molecules, qHTS cell viability counter screen (AID 1346981). Also: series mostly up to about 92 µM; nearly all actives have a fitted effect of over 30% in size. A digest of the protocol:
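The parent HepG2 line is plated at 2,000 cells per well and rested 5 hr before compound pinning from DMSO stocks. Following a 16-hr treatment at 37 C, a fluorogenic live-cell substrate (CellTiter-Fluor) reports viability after 1 hr.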

For assay [9], the target named is Nuclear receptor subfamily 1 group I member 2 (Homo sapiens) (UniProt O75469). The assay can be described thus: Human pregnane X receptor (PXR) small molecule agonists, qHTS assay (AID 1346982). Also: nearly all actives have a fitted effect of over 35% in size. Also: potency is read from the fitted curve at half-maximal effect. A digest of the protocol:
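After plating in 5% charcoal-stripped FBS and a 5 hr rest, PXR-Luc HepG2 cells received compounds in DMSO. Following 24 hr at 37 C, ONE-Glo was added and light output read.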

In assay [10] the target is Cytochrome P450 2D6 (Homo sapiens) (UniProt P10635). The assay can be described thus: Cytochrome P450 Family 2 Subfamily D Member 6 (CYP2D6) small molecule antagonists: luciferase reporter qHTS assay (AID 1671196). Also: nearly all actives have a fitted effect of over 50% in size. Also: potency is read from the fitted curve at half-maximal effect. The method, boiled down: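 Quantitative HTS of Tox21 chemicals against CYP2D6 using a luminescent proluciferin substrate. After NADPH addition, 1 h room-temperature reaction; luminescence recorded 20 min post detection reagent.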
Sequence of Cytochrome P450 2D6 (Homo sapiens) (P10635 whole entry, looked up): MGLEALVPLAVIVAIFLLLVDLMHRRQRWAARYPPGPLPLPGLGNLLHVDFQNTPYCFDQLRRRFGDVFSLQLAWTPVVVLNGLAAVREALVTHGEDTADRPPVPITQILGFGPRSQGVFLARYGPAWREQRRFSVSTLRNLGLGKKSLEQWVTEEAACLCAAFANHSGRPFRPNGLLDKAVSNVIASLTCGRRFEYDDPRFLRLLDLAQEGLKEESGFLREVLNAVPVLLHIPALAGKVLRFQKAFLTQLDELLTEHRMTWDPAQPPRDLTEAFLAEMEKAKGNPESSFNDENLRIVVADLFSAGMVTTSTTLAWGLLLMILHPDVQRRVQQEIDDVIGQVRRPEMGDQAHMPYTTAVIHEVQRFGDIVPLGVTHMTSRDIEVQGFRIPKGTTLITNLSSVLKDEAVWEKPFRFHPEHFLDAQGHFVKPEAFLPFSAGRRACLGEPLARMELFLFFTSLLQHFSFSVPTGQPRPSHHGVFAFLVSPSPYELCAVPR
(In a reporter assay the amount or activity of a reporter protein is the signal.)

Assay [11] has as its target Cytochrome P450 2C19 (Homo sapiens) (UniProt P33261). Description: Cytochrome P450 Family 2 Subfamily C Member 19 (CYP2C19) small molecule antagonists: luciferase reporter qHTS assay (AID 1671197). Also: series mostly up to about 120 µM; nearly all actives have a fitted effect of over 65% in size. A digest of the protocol: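 Light output is proportional to CYP2C19 activity: proluciferin substrate is converted to luciferin, then detected by a luciferin detection reagent that also stops the 1 h, 37C NADPH-driven reaction. Ketoconazole serves as positive control.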

Assay [12] deals with Cytochrome P450 1A2 (Homo sapiens) (UniProt P05177). Description: Cytochrome P450 Family 1 Subfamily A Member 2 (CYP1A2) small molecule antagonists: luciferase reporter qHTS assay (AID 1671199). Also: nearly all actives have a fitted effect of over 50% in size. Also: potency is read from the fitted curve at half-maximal effect. The method, boiled down:
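Quantitative high-throughput format using the P450-Glo CYP1A2 system. Reaction initiated by NADPH regeneration solution, 1 h at room temperature, then stopped with detection reagent; luminescence measured 20 min later.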

Assay [13] deals with Voltage-gated inwardly rectifying potassium channel KCNH2 (Homo sapiens) (UniProt Q12809). Description: Human Ether-a-go-go-Related Gene (hERG) channel small molecule antagonists: fluorescence cell-based qHTS assay (AID 1671200).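 Also: hERG-expressing U2OS cells given a thallium stimulus after FluxOR II dye loading; series mostly up to about 77 µM; nearly all actives have a fitted effect of over 50% in size.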 The method, boiled down: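 In this thallium-flux screen, overnight-cultured U2OS cells bearing the channel are dye-loaded in darkness for an hour, rested 10 min at room temperature, and then monitored kinetically at 480/540 nm for two minutes post-stimulus.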
Sequence of Voltage-gated inwardly rectifying potassium channel KCNH2 (Homo sapiens) (Q12809 whole entry, looked up): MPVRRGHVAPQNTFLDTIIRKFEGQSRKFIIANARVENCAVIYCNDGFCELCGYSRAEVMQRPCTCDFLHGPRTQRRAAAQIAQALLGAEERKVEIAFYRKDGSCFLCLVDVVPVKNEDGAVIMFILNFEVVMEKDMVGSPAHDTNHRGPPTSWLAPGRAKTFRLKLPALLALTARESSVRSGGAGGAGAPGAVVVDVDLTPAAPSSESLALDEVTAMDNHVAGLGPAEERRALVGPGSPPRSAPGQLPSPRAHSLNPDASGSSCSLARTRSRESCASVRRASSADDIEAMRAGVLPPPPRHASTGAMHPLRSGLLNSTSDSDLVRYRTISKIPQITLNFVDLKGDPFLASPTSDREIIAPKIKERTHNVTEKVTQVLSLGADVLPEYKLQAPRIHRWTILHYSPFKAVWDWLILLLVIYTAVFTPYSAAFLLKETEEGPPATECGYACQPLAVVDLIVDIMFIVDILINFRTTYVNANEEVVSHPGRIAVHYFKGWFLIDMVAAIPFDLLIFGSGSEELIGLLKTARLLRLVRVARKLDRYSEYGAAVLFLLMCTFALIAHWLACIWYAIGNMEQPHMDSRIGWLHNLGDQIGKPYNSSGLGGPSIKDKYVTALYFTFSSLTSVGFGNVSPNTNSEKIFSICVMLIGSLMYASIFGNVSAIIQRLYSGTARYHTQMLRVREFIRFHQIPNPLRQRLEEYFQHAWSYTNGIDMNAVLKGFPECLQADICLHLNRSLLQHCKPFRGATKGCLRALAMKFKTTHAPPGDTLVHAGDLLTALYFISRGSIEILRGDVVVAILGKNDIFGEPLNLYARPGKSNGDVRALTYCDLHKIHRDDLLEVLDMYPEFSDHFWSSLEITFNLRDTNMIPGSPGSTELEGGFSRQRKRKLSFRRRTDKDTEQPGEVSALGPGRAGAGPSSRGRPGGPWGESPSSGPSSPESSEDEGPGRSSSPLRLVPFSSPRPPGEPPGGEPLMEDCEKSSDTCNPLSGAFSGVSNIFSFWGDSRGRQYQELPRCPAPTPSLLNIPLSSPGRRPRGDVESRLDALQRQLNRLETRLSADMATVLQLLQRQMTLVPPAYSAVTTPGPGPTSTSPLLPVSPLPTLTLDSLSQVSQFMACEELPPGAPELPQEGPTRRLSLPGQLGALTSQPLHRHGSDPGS
(Block of hERG is tested as a sign of cardiac risk.)

For assay [14], the target named is Cytochrome P450 3A4 (Homo sapiens) (UniProt P08684). Description: Cytochrome P450 Family 3 Subfamily A Member 4 (CYP3A4) small molecule antagonists: luciferase reporter qHTS assay (AID 1671201). A digest of the protocol: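 CYP3A4 activity was followed with a P450-Glo proluciferin substrate. Test compounds in DMSO were preincubated 10 min; NADPH regeneration then ran 1 h, and light output was read 20 min after detection reagent.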
Sequence of Cytochrome P450 3A4 (Homo sapiens) (P08684 whole entry, looked up): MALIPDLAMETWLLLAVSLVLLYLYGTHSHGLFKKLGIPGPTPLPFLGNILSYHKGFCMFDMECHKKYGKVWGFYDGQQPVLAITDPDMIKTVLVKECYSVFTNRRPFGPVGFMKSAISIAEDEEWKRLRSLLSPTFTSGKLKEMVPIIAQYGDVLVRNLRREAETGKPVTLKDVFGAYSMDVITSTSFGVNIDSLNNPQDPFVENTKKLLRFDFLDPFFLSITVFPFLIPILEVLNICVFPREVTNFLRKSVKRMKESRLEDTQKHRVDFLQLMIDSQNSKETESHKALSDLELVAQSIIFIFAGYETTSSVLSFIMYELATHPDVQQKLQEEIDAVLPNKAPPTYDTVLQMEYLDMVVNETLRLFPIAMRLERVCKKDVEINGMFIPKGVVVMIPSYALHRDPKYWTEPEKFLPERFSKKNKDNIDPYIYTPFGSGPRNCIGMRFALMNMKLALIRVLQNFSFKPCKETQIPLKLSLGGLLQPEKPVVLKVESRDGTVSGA

Assay [15] has as its target Cytochrome P450 2C9 (Homo sapiens) (UniProt P11712). Description: Cytochrome P450 Family 2 Subfamily C Member 9 (CYP2C9) small molecule antagonists: luciferase reporter qHTS assay (AID 1671198). Also: nearly all actives have a fitted effect of over 50% in size. Also: potency is read from the fitted curve at half-maximal effect. A digest of the protocol: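 Enzyme-substrate mix preincubated with compound 10 min at room temperature; reaction started with NADPH regeneration solution, 1 h 37C. Luminescent luciferin product read after 20 min detection reagent.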

Assay [16] has as its target Nuclear receptor subfamily 1 group I member 2 (Rattus norvegicus) (UniProt Q9R1A7). Description: Rat pregnane X receptor (rPXR) activation by small molecules, qHTS assay (AID 1346983). Also: nearly all actives have a fitted effect of over 20% in size. Also: potency is read from the fitted curve at half-maximal effect. To be noted: rPXR luciferase reporter cells, One-Glo luminescence, 24 h; max activation: hits give high values. The method, boiled down:
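Luminescent readout (One-Glo luciferase, 30 min room temperature) followed 24 hr compound treatment at 37 C of rPXR cells plated 2,000 per well and preincubated 5hr; qHTS format with compounds delivered in DMSO.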

Assay [17] addresses Nuclear receptor subfamily 1 group I member 2 (Homo sapiens) (UniProt O75469). Description: CYP3A4 induction through human pregnane X receptor (PXR) by small molecules, qHTS assay (AID 1346984). Also: nearly all actives have a fitted effect of over 40% in size. A digest of the protocol:
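Human PXR activation is tracked via CYP3A4 promoter-luciferase in DPX-2 (HepG2) cells. Compounds treat cells for 24hr at 37C, and luminescence is read after One-Glo.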

Assay [18] has the same target. The assay can be described thus: Human pregnane X receptor (PXR) activation by small molecules, qHTS assay (AID 1346985). Also: nearly all actives have a fitted effect of over 40% in size. The method, boiled down: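 DPX-2 cells (HepG2 co-transfected with a PXR response element and a CYP3A4-promoter luciferase construct) were seeded at 2,000 per well, rested 5 hr at 37C, then exposed to DMSO-dissolved compounds for 24 hr. Activation was read as luciferase luminescence.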

Molecules are shown by their SMILES. Values without a mark were called inactive. Inconclusive results are not listed. Calls of active or inactive are those of the source. Unless noted, calls follow the shape of the dose curve; as a rule, active = well fitted curve in the direction sought with a large enough effect in the repeat runs; inconclusive = weak or mixed curves; inactive = no such curve, though single readings can be large; an effect the other way counts as inactive or inconclusive.
% is scaled to controls: 0 for no effect and ±100 for the full control effect.

Sequence of Thyrotropin-releasing hormone receptor (Homo sapiens) (P34981 whole entry, looked up): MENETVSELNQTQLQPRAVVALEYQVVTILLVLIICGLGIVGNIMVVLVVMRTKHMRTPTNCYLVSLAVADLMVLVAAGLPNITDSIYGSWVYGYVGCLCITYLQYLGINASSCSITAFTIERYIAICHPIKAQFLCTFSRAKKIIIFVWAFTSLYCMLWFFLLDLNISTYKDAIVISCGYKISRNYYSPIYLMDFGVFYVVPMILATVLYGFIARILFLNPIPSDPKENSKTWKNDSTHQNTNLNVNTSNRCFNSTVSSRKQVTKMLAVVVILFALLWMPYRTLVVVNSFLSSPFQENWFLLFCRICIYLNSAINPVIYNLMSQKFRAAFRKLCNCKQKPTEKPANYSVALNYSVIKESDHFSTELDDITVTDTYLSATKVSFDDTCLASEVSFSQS
Sequence of Cytochrome P450 1A2 (Homo sapiens) (P05177 whole entry, looked up): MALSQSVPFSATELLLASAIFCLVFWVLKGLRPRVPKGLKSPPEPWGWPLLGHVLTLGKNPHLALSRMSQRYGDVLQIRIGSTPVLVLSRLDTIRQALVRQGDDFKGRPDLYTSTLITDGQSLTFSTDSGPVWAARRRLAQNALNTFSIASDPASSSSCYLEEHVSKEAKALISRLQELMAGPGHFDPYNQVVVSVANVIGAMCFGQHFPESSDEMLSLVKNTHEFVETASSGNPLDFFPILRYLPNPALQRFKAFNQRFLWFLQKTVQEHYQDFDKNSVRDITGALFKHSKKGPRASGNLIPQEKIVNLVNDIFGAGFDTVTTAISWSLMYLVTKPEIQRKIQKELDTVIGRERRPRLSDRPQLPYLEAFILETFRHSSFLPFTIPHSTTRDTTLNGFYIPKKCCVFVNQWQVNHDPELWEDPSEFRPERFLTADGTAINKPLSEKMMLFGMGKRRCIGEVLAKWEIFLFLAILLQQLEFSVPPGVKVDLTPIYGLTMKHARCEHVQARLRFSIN
Sequence of Nuclear receptor subfamily 1 group I member 2 (Homo sapiens) (O75469 whole entry, looked up): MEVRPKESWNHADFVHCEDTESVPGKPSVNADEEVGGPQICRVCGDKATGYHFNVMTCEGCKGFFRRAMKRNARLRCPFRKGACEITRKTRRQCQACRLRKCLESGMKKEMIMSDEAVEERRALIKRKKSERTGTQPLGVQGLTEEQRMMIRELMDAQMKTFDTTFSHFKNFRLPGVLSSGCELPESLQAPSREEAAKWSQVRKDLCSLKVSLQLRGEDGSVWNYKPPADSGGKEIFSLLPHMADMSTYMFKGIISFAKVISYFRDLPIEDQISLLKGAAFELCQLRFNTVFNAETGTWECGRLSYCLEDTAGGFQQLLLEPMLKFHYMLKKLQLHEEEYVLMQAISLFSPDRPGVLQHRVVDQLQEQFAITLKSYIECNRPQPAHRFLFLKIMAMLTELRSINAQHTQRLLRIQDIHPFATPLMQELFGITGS
Sequence of Cytochrome P450 2C9 (Homo sapiens) (P11712 whole entry, looked up): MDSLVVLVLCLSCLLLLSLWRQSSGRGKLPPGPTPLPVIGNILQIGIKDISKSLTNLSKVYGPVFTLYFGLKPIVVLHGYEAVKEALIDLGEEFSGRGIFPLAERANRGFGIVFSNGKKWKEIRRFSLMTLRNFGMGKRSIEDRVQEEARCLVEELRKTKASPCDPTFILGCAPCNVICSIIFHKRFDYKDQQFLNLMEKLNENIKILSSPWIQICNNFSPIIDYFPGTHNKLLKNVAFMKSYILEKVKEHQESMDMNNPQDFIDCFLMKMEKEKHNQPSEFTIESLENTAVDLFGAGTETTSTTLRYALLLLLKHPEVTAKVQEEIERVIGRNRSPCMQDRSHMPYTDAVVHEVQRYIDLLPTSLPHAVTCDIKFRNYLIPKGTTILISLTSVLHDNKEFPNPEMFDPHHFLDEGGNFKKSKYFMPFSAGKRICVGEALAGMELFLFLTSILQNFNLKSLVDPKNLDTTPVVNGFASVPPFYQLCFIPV
Sequence of Cytochrome P450 2C19 (Homo sapiens) (P33261 whole entry, looked up): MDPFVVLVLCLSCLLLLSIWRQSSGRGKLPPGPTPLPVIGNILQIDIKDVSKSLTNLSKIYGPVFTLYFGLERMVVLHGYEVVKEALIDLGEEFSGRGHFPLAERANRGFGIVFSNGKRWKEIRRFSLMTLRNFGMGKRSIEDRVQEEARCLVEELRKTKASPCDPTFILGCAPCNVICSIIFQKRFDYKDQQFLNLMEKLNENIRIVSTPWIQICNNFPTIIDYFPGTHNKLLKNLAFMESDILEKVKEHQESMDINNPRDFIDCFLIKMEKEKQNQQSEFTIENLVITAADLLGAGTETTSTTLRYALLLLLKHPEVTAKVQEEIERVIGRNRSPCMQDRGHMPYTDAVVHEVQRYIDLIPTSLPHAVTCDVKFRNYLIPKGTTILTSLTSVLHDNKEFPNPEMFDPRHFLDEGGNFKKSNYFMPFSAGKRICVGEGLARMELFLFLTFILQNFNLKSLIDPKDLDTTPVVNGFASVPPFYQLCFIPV
Sequence of Nuclear receptor subfamily 1 group I member 2 (Rattus norvegicus) (Q9R1A7 whole entry, looked up): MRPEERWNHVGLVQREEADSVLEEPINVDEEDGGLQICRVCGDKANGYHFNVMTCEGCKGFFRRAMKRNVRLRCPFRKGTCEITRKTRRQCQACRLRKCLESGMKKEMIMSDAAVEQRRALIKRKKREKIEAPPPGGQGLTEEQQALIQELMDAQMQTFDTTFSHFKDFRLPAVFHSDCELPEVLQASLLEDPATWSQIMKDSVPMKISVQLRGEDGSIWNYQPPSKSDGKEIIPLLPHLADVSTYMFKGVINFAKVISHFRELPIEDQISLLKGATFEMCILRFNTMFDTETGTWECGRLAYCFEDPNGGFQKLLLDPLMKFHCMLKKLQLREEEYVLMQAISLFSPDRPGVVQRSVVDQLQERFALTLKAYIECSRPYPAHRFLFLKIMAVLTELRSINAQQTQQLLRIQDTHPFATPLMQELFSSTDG

Turning to `CCCCCC(=O)CC`, the compound was classed as inactive in assay [1], in assay [2], in [4], in assay [5], in [7] and in assay [8]. Besides, the Potency entry in assay [3], in assay [6], in assay [9], in assay [10], in [11] and in assay [12] was “inactive” each time. For the same compound, the Potency result in [13] and in assay [14] was “inactive” in each case.
Turning to `Cc1ccc(O)c([N+](=O)[O-])c1`, the compound was classed as inactive in [1], in assay [2], in assay [4], in assay [5], in assay [7] and in [8]. Moreover, the Potency entry in [3], in assay [6], in [9], in assay [11], in [15] and in [14] was “inactive” each time. Also, the Potency in assay [10] is 71.8 µM (active).
For the compound `COc1ccc(Cl)cc1C`, the compound was classed as inactive in assay [1], in assay [2], in [4], in assay [5], in assay [7] and in assay [8]. Also, the Potency entry in assay [3], in assay [6], in [9], in [10], in [13] and in [14] was “inactive” each time. The Potency in assay [15] was 84.7 µM (active).
As for `Cc1ccc2ccccc2n1`, the outcome in [1], in assay [2], in [4], in assay [5], in [7] and in assay [8] was inactive. Further, the Potency entry in [3], in assay [6], in assay [9], in assay [10], in assay [11] and in assay [15] was “inactive” in each case. The Potency entry in assay [13] and in assay [14] was “inactive” in each case.
`C[C@]12C=CC(=O)C=C1[C@@H](F)C[C@@H]1[C@@H]2[C@@H](O)C[C@@]2(C)[C@H]1CC[C@]2(O)C(=O)CO`: the outcome in [1], in assay [2], in assay [4], in assay [5], in [7] and in [8] was inactive. In addition, the call in assay [17] and in [18] was inactive. For the same compound, the Potency result in assay [3], in assay [6], in assay [9], in assay [11], in [15] and in assay [12] was “inactive” each time. Also, the Potency entry in assay [13] was “inactive”. Moreover, the Potency in assay [16] is 12.6 µM (active).
For the compound `NNC(=O)OCc1ccccc1`, the outcome in [1], in [2], in [4], in [5], in assay [7] and in assay [8] was inactive. In addition, the Potency result in [3], in [6], in assay [10] and in assay [14] was “inactive” throughout. The Potency in assay [9] was 54.5 µM (active); in [15], 56.4 µM (active); in [12], 15.9 µM (active).
As to `CCCc1ccc(O)c(OC)c1`, the call in assay [1], in assay [2], in assay [4], in assay [5], in assay [7] and in assay [8] was inactive. The Potency result in [3], in [6], in assay [9], in [10], in assay [11] and in assay [15] was “inactive” in each case. The Potency entry in assay [13] and in [14] was “inactive” each time. The Potency in assay [12] was 31.7 µM (active).
Consider `O=C(O)P(=O)(O)O`, for which the call in [1], in [2], in assay [4], in assay [5], in assay [7] and in assay [8] was inactive. The compound was called inactive in assay [17] and in [18]. The Potency entry in assay [3], in assay [6], in [9], in assay [10], in assay [11] and in [15] was “inactive” throughout. Further, the Potency result in [12], in assay [13] and in [14] was “inactive” each time. In assay [16], the max activation was -4.52%.

Source of the values: PubChem BioAssay (Tox21).
